# From PubChem BioAssay (Tox21)
# Records with an inconclusive call do not appear. Unmarked numbers belong to inactive results. The source made the active and inactive calls. The call rests on the fitted dose curve; in most records, active means well fitted activation curve with a large enough effect in the repeat runs; inconclusive means weak or mixed curves; inactive means no such curve, though single readings can be large or run the other way.
# Biological target: Nuclear receptor subfamily 1 group I member 2 (Rattus norvegicus) (UniProt Q9R1A7)
# Assay: Rat pregnane X receptor (rPXR) activation by small molecules, qHTS assay (AID 1346983); further: nearly all actives have a fitted effect of over 20% in size
# Settings: rPXR luciferase reporter cells, One-Glo luminescence, 24 h; max activation: stronger effect = higher value
# Summary of the method: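 Cell-based rPXR activation assay: rPXR cells, 2,000 per well, rested 5hr at 37 C, then exposed to compounds in DMSO for 24 hr at 37 C. Luciferase activity read by One-Glo luminescence after 30 min at room temperature.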
# On the % scale 0 is the no-effect control and ±100 the full control effect; potency means the concentration at half of the fitted maximal effect.
# Sequence of Nuclear receptor subfamily 1 group I member 2 (Rattus norvegicus) (Q9R1A7 whole entry, looked up): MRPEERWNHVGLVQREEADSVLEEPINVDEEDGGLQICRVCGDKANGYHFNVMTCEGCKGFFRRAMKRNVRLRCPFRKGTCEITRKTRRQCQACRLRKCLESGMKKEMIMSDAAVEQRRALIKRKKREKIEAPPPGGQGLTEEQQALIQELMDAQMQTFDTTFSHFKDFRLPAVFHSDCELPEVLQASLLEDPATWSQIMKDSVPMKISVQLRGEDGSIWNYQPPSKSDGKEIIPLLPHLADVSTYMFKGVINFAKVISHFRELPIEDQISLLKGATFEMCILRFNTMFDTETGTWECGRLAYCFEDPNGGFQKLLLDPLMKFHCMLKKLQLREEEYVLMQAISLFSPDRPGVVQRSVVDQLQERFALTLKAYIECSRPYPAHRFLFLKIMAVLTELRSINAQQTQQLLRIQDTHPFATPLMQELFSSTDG
Structure (SMILES),max activation [%],Potency
S=C1SCN(Cc2ccccc2)CN1Cc1ccccc1,2.55,
Cc1nc(NS(=O)(=O)c2ccc(N)cc2)nc(C)c1Br,-1.45,
CC(/C=C/C=C(\C)C(=O)O[C@@H]1O[C@H](CO[C@@H]2O[C@H](CO)[C@@H](O)[C@H](O)[C@H]2O)[C@@H](O)[C@H](O)[C@H]1O)=C\C=C\C=C(C)\C=C\C=C(/C)C(=O)O[C@@H]1O[C@H](CO[C@@H]2O[C@H](CO)[C@@H](O)[C@H](O)[C@H]2O)[C@@H](O)[C@H](O)[C@H]1O,-0.182,
CCN(CC)CCOc1ccc(-c2nc3cc(Cl)ccc3s2)cc1,,794 nM (active)
CN(C)CCCN1c2ccccc2C(C)(C)c2ccccc21,-1.25,
C[C@]12C=CC(=O)N[C@@H]1CC[C@@H]1[C@@H]2CC[C@]2(C)[C@@H](C(=O)Nc3cc(C(F)(F)F)ccc3C(F)(F)F)CC[C@@H]12,-1.05,
CC1(C)S[C@@H]2[C@H](NC(=O)C(C(=O)O)c3ccsc3)C(=O)N2[C@H]1C(=O)O (stereo partly specified),-6.29,
N#Cc1ccc2c(c1)N(CCCN1CCC(O)CC1)c1ccccc1S2,-1.43,
C=Cc1c(C)c2cc3nc(cc4[nH]c(cc5nc(cc1[nH]2)C(C)=C5CCC(=O)OC)c(CCC(=O)O)c4C)[C@@]1(C)C3=CC=C(C(=O)OC)[C@H]1C(=O)OC,-3.53,
C[C@]12CCC(=O)C[C@@H]1CC[C@@H]1[C@@H]2CC[C@]2(C)C=CC[C@@H]12,-0.035,
CC(C)N1CCN(c2ccc(OC[C@H]3CO[C@](Cn4cncn4)(c4ccc(Cl)cc4Cl)O3)cc2)CC1,-0.695,
